Screening results as filed in PubChem BioAssay.
B2AR ag: agonists of human beta-2 adrenergic receptor inducing internalization; Am2.2-beta2AR cells, FAP receptor internalization, flow cytometry; response, % (concentration not given with the values); 0.43% of 340,000 active;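 active = response above a set limit, near 3 SD of response in nonfluorescent compounds, cut at about 42% in these data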
MEKK2wt PB1 HTS: raises or lowers MEK5 binding to wildtype human MEKK2 PB1 domain | Q9Y2U5 | bead flow cytometry, Alexa488-MEK5 binding to MEKK2 WT; actives lie on both sides | binding response (% of control), % at 10 µM | 1.1% of 290,000 active; in the data active = binding response below about 67% or above about 130%
GRK2 aptamer HTS: human GRK2 inhibition via aptamer displacement. P25098. bead flow cytometry, FAM-aptamer displacement from GRK2. inhibition of aptamer binding, % at 10 µM. 0.59% of 330,000 active. AID 488847;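 active = inhibition of aptamer binding above 40%, roughly 3 SD of noise, on plates passing a quality check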;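 also: median bead fluorescence of bound FAM aptamer so fluorescent compounds give negative values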
Target sequence (P25098 whole entry, looked up): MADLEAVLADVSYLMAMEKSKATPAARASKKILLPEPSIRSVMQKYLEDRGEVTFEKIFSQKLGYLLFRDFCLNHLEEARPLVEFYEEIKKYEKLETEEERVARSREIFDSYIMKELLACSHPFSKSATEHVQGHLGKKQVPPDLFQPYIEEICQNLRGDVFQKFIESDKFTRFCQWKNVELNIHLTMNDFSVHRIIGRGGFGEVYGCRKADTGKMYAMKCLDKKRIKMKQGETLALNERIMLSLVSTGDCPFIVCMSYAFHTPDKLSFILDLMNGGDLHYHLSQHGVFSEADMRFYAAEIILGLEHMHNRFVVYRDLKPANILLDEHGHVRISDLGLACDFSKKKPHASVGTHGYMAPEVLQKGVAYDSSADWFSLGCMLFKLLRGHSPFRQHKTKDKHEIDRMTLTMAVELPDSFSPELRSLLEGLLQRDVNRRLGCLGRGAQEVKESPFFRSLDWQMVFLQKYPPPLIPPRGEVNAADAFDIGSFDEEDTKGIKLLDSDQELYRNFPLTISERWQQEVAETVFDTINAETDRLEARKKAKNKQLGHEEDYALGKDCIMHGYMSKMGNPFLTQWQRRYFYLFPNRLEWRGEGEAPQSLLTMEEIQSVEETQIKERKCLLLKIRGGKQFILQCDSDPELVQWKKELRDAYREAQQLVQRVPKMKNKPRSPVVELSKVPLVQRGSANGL
MEKK2 mut-MEK5: signal of MEK5 binding to mutant human MEKK2 PB1 domain. AID 1530. 0.35% of 290,000 active. bead flow cytometry, Alexa488-MEK5 binding to MEKK2 mutant. percent response, % at 10 µM; in the data active = percent response above about 24%, passing the limit was not always enough
MEKK3 PB1 HTS: raises or lowers MEK5 binding to the human MEKK3 PB1 domain; 1.4% of 290,000 active; bead-based flow cytometry, Alexa488-MEK5 binding to MEKK3; actives lie on both sides; 0 = blocked by unlabeled MEK5, 100 = vehicle; binding response (% of control), % at 10 µM;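 active = binding response more than 3 SD above or below the average of its plate-row segment, actives on both sides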;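 also: Alexa488 bead fluorescence after subtracting the streptavidin-only scavenger bead signal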
MEKK2wt confirm: raises or lowers MEK5 binding to wildtype human MEKK2, retest; shares compounds with MEKK3 PB1 HTS; bead flow cytometry, Alexa488-MEK5 binding to MEKK2 WT; actives lie on both sides; binding response (% of control), % at 10 µM; 2.4% of 5,900 active; in the data active = binding response below about 16% or above about 210%; inactive = in between
MEKK2mut-MEK5: signal of MEK5 binding to mutant human MEKK2, retest. shares compounds with MEKK3 PB1 HTS. bead flow cytometry, Alexa488-MEK5 binding to MEKK2 mutant. percent response, % at 10 µM. 2% of 5,900 active. AID 1893; in the data active = percent response mostly above about 71%, no sharp cut-off; inactive = mostly below about 38%;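 also: higher means compound restores mutant binding toward wildtype level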
MEKK3 confirm: MEKK3-MEK5 PB1 inhibition, single concentration confirmation; binding response (% of control), % at 10 µM; 1.8% of 5,900 active; shares compounds with MEKK3 PB1 HTS; bead flow cytometry, Alexa488-MEK5 binding to MEKK3; stronger effect = lower value;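 active = binding response below 72% of control, or above a set upper limit, though filed actives all read lower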
A number is an active result; 0 = inactive; - = not tested or not shown; ! = repeats disagree; [ ] = another dose, or the depositor's remark. An excerpt weighted towards active compounds, which were near 2.9% of everything screened.

SMILES	B2AR ag	MEKK2wt PB1 HTS	GRK2 aptamer HTS	MEKK2 mut-MEK5	MEKK3 PB1 HTS	MEKK2wt confirm	MEKK2mut-MEK5	MEKK3 confirm
C[N+](C)(C)CC1CCCC1=O (stereo not drawn)	0	-	-	-	-	-	-	-
Nc1c(C(=O)NCc2ccco2)c2nc3ccccc3nc2n1CCN1CCCCC1	0	146	0	29	122	0	0	0
CN1C(=O)N(C)C(=O)C(NS(=O)(=O)c2ccc(N)cc2)(c2ccccc2)C1=O	0	-	-	-	-	-	-	-
CC[C@@H]1C(=O)OC[C@@H]1Cc1cncn1C	0	-	0	-	-	-	-	-
ClCCOCOCCCl	0	-	0	-	-	-	-	-
CNc1ccc2nc3ccccc3[n+](C)c2c1	0	2.0[inhibitor]	0	0	0	0	0	0
O=c1[nH]c(O)c(/C=C2/C=CC(c3cc(Cl)ccc3Cl)=N2)c(=O)[nH]1	0	63[inhibitor]	0	0	0	0	0	0
CCCCC(=O)N/N=C/c1c(O)n(CC)c(=S)[nH]c1=O	0	1.0[inhibitor]	0	0	2.0[inhibitor]	0	0	0
NCCCN1CCN(c2ccccc2)CC1	0	152	0	0	0	0	0	0
O=C(CCc1nnc2ccc(NCc3ccccc3Cl)nn12)N1CCC2(CC1)OCCO2	0	0	0	0	0	-	-	-
CCC(CO)NC(=O)C1C=C2c3cccc4[nH]cc(c34)CC2N(C)C1 (stereo not drawn)	0	0	0	0	0	-	-	-
Cc1ccc(C(=O)N[C@@H](C)CN2C3=NC[C@@H](Cc4ccccc4)N3C[C@H]2Cc2ccc(O)cc2)cc1Br	-	248	0	103	0	0	0	0
COc1ccc2[nH]cc(CCN)c2c1	0	152	0	0	0	0	0	0
COc1ccc(CCC(=O)N2C[C@H]3C[C@@H](C2)c2cccc(=O)n2C3)cc1	0	0	0	0	0	-	-	-
CC[C@@H](CO)NC(=O)[C@@H]1C=C2c3cccc4c3c(cn4C)C[C@H]2N(C)C1	0	38![inhibitor]	0	0	66![inhibitor]	0	0	0
NC(N)=N/N=C/c1ccc(N(c2ccccc2)c2ccccc2)cc1	0	235	0	73	0	0	0	0
CC12CC1(C)C(=O)N(c1cc(Cl)cc(Cl)c1)C2=O (stereo not drawn)	0	-	-	-	-	-	-	-
CC(=O)C1(c2ccccc2)CCN(C(=O)C2CCC(=O)N(CCc3cccc(F)c3)C2)CC1 (stereo not drawn)	0	0	0	0	0	-	-	-
CCOc1cc(C2C(C#N)=C(N)Oc3c2c(=O)oc2ccccc32)ccc1OC(=O)c1cccs1 (stereo not drawn)	0	0	0	0	129	0	0	0
C#C[C@]1(O)CC[C@H]2[C@@H]3CCC4=Cc5nc6nc7ccccc7n6cc5C[C@]4(C)[C@H]3CC[C@@]21C	0	-	0	-	-	-	-	-
CCN(CC)c1ccc(/C=N/c2sc3c(c2C#N)C2CCN3CC2)c(O)c1	0	0	0	92	0	0	0	0
CN1/C(=C\C=Nc2ccccc2)C(C)(C)c2ccccc21	0	0.0[inhibitor]	0	0	0	0	0	0
COc1ccc(-n2nc(C(=O)NCC(=O)N3CCC4(CC3)OCCO4)c3ccccc3c2=O)cc1OC	0	0	0	0	0	-	-	-
Cn1cc(C(=O)OCC(=O)NC2(C#N)CCCC2)c2ccccc21	0	-	0	-	-	-	-	-
COc1ccc(C(CC(=O)N2CCC3(CC2)OCCO3)NS(=O)(=O)c2ccc(C)cc2)cc1 (stereo not drawn)	0	0	0	0	78[inhibitor]	0	0	0
SMILES	B2AR ag	MEKK2wt PB1 HTS	GRK2 aptamer HTS	MEKK2 mut-MEK5	MEKK3 PB1 HTS	MEKK2wt confirm	MEKK2mut-MEK5	MEKK3 confirm
O=c1[nH]c2ccccc2n1C1CCN(CCCC(c2ccc(F)cc2)c2ccc(F)cc2)CC1	0	146	0	31	0	0	0	0
O=C(NCCCN1CC1)Nc1cccc2ccccc12	0	-	-	-	-	-	-	-
CN1C[C@H](CNC(=O)OCc2ccccc2)C[C@@H]2c3cccc4c3c(cn4C)C[C@H]21	0	158	0	0	0	0	0	0
COc1ccc(CNCCc2c[nH]c3ccccc23)c(OC)c1OC	0	0	0	0	0	-	-	-
COC(C)(C)CCCC(C)C/C=C/C(C)=C/C(=O)OC(C)C (stereo not drawn)	0	-	0	-	-	-	-	-
CCOc1cc2c(cc1OCC)-n1cccc1C(c1ccc(F)cc1)NC2 (stereo not drawn)	0	0	0	0	0	-	-	-
CC[C@@H]1C(=O)OC[C@@H]1Cc1cncn1C	0	55![inhibitor]	0	0	0	0	0	0
Cc1ccc(O)c(C(=O)c2cc(C(=O)NCCC(C)C)c(=O)n(CCC(C)C)c2)c1	0	0	0	0	0	-	-	-
N#CC1=C(N)Oc2c(c(=O)oc3ccccc23)C1c1cccnc1 (stereo not drawn)	0	0	0	0	0	-	-	-
N#Cc1c(Cl)nc(Cl)c2c1CCN(Cc1ccccc1)C2	0	0	0	0	183	0	0	0
COc1ccc(N2C(=O)CC(=O)NC2=O)cc1	0	0	0	0	0	-	-	-
COC(=O)C1=C(c2ccc(Cl)c(C(F)(F)F)c2)C[C@@H]2CC[C@H]1N2C(=O)NCc1ccco1	0	-	0	-	-	-	-	-
COc1ccc(Cn2c(N)c(C(=O)NCc3ccco3)c3nc4ccccc4nc32)cc1OC	0	-	0	-	-	-	-	-
O=C(c1cc(C(=O)NCc2ccc(Cl)cc2)c(=O)n(Cc2ccc(Cl)cc2)c1)c1cc(F)ccc1O	0	0	0	0	134	0	0	0
C=CCN1C(=O)NC(=O)/C(=C/c2ccc(OC)c(CSc3ccccn3)c2)C1=O	0	0	0	0	80[inhibitor]	0	0	0
O=C(O)C(Br)CBr (stereo not drawn)	0	-	0	-	-	-	-	-
Cc1cc(C=C2C(=O)N(C)C(=S)N(C)C2=O)c(C)n1C1CCCCC1	0	72[inhibitor]	0	0	0	0	0	0
COc1ccc(N2CCN(CCCN)CC2)cc1	0	152	0	0	0	0	0	0
CCOC(=O)C1(c2ccccc2)CCN(CCC(C#N)(c2ccccc2)c2ccccc2)CC1	0	136	0	0	0	0	0	0
O=C1NC(=O)N(Cc2ccccc2)C(=O)/C1=C/c1cnc(-c2ccccc2)nc1	0	0	0	0	0	-	-	-
Cc1ccc(S(=O)(=O)c2nc(-c3ccccc3Cl)oc2N(C)C2CCN(C)CC2)cc1	0	-	0	-	-	-	-	-
CCC(C)N1C(=O)/C(=C\c2cc3c4c(c2)CCCN4CCC3)C(=O)NC1=S (stereo not drawn)	0	6.0[inhibitor]	0	0	0	0	0	0
O=S1(=O)N(Cc2ccc(F)cc2)CCCN1Cc1ccccc1Cl	0	0	0	0	0	-	-	-
